# Data as given in PMC4336329 (PLoS ONE, 2015).
# The whole screen tested about 310,000 compounds, of which about 14,000 (4.5%) showed an effect of 50% or more. Effects have a minus sign here. The sample holds strong results, similar compounds and a random draw of the others, so the mix is not that of the screen.
# Biological target: human ether-à-go-go-related gene (hERG) potassium channel (human, UniProt Q12809)
# Test: primary screen, population patch clamp on CHO cells stably expressing hERG; higher = less effect of the substance
# 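Also: peak tail current of the secondary pulse compared with the same well before compound.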
# Chain of human ether-à-go-go-related gene (hERG) potassium channel (Q12809 whole entry, looked up): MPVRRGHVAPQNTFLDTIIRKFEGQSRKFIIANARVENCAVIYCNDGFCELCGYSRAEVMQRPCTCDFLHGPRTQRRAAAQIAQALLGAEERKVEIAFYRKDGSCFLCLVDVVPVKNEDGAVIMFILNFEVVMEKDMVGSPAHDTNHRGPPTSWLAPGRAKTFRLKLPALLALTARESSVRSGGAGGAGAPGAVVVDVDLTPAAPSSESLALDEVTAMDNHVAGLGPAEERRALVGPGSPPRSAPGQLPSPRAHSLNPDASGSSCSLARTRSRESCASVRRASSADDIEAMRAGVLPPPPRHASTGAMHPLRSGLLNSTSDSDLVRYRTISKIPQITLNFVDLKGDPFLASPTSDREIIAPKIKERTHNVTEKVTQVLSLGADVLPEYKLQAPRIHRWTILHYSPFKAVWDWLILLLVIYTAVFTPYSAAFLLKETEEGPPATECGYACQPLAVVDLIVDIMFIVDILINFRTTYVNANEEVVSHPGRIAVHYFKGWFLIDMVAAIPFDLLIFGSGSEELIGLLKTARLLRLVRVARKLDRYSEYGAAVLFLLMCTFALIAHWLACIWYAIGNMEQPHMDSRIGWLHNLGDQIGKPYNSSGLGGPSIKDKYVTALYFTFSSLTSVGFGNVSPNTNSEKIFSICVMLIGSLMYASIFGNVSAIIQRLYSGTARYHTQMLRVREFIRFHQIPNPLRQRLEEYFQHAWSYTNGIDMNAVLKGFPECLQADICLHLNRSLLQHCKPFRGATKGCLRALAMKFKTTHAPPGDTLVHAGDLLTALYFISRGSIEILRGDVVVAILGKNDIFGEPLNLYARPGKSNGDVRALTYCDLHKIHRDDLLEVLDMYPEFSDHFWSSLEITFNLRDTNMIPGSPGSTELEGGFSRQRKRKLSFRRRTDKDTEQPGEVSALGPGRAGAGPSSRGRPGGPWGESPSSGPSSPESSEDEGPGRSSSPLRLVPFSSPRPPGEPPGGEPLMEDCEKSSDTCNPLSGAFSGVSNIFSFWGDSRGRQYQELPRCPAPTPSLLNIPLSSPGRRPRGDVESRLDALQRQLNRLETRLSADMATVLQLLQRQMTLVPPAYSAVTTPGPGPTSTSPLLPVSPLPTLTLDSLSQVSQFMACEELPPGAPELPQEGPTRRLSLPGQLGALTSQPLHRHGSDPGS
row,SMILES,"hERG current change (%, negative = inhibition) at 10uM [%]"
1,CCOC(=O)c1sc(N(Cc2ccccc2)C(=O)CN2C(=O)CN(C)C2=O)nc1C,-59
2,Cn1nc(-c2ccc(Cl)cc2)c2cc(C(=O)N3CCN(C(=O)c4ccco4)CC3)sc21,-20.7
3,CCOc1ccc(NC(=O)Nc2ccc3c(c2)nc(C)n3C)cc1,1.49
4,Cc1nc2ccccc2c2oc(C(=O)N3CCN(c4ccc([N+](=O)[O-])cc4)CC3)cc12,-9.45
5,N#CCOC(=O)C1CSC2(c3ccc(Br)cc3)CCC(=O)N12 (stereo not drawn),8.43
6,CCc1nc(N2CCN(C(C)=O)CC2)c2c3c(sc2n1)CCCC3,-20.1
7,COc1ccc(S(=O)(=O)NCc2ccccn2)cc1Br,12.5
8,COc1ccc(CN(C2CCCC2)S(=O)(=O)c2ccc(-n3cnnn3)c(OC)c2)cc1OC,-28.1
9,O=C(c1ccccc1)N1CCN(c2ccc(Cl)cc2)CC1,-25.1
10,Cl.O=C(CN1CCC(n2nnc3cc(F)ccc32)CC1)NCc1ccco1,-35.6
11,COC(=O)c1cc(=O)n(Cc2cccs2)c(=Nc2ccccc2)s1,-0.229
12,CCCCCCCN1CCN=C1Nc1ccccc1,-58
13,NC(=O)c1ccccc1NC(=O)NC1CCCCC1,-6.68
14,Cc1c(CN(C)Cc2cn(C)nc2-c2ccccc2F)[nH]c2ccccc12,-6.24
15,CC(C)=CCN1CCN(Cc2cnc(-c3ccccc3)s2)CC1CCO (stereo not drawn),-49.2
16,CC1C/C(=C\c2cccnc2)C(=O)/C(=C/c2cccnc2)C1 (stereo not drawn),-63.1
17,Cc1nnc(NCCc2ccccc2)c2ccccc12,-18.1
18,CC(=O)Nc1ccc(NC(=O)CSc2ccc(-c3cccnc3)nn2)cc1,24.7
19,O=C(NCC1CC1)c1ccc(Oc2cc(Cl)cc(Cl)c2)o1,-33.7
20,CC1(C)Cc2cccc(OCC(=O)N3CCN(c4ccccc4Cl)CC3)c2O1,-64.3
21,Cc1c(C=O)n(C)n(-c2ccccc2)c1=O,11.5
22,O=C(c1ccc2c(c1)OCO2)C1CCCN(Cc2cc(F)ccc2-n2cccn2)C1 (stereo not drawn),-74.9
23,COc1ccc(C(=O)Nc2ccccc2NC(=O)c2ccco2)c(OC)c1,-21.9
24,Cc1ccc(C(=O)Nc2ccccc2N2CCN(C(=O)C(C)C)CC2)cc1C,-18.7
